Results filed as inconclusive are left out. Active and inactive are the calls of the source. Unless noted, calls follow the shape of the full dose curve.
Assays:
[1] = Nuclear factor erythroid 2-related factor 2/antioxidant responsive element (Nrf2/ARE) small molecule agonists: qHTS cell viability counter screen in human keratinocytes (AID 1919968; active = well fitted curve in the direction sought with a large enough effect in the repeat runs; an effect the other way counts as inactive or inconclusive; also: nearly all actives have a fitted effect of over 55% in size)
Summary of the method: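 Cytotoxicity was multiplexed with the Nrf2/ARE luciferase assay in the same wells. Stably transfected HaCaT keratinocytes were treated with test compounds for 23 h at 37 C. Cell viability was then measured by CellTiter-Fluor fluorescence.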

[2] = Nuclear factor erythroid 2-related factor 2/antioxidant responsive element (Nrf2/ARE) small molecule agonists: luciferase reporter gene qHTS assay in human keratinocytes (AID 1919969); also: nearly all actives have a fitted effect of over 35% in size
[3] = biological target: Gonadotropin-releasing hormone receptor (Homo sapiens) (UniProt P30968); experiment: Human gonadotropin-releasing hormone receptor (GnRHR) small molecule agonists, calcium flux assay in GnRHR-HEK293 cells (AID 1920063); also: nearly all actives have a fitted effect of over 35% in size
Summary of the method: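 Agonist activity was measured as intracellular calcium flux in HEK293 cells engineered to stably express human GnRHR. After dye loading for 1 hour at 37 C, compounds in DMSO were added and fluorescence was followed for 3 minutes.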

[4] = biological target: KiSS-1 receptor (Homo sapiens) (UniProt Q969F8); experiment: Human kisspeptin (KISS1R) small molecule agonists, calcium flux assay in KISS1R-HEK293 cells (AID 1920064; active = well fitted curve in the direction sought with a large enough effect in the repeat runs; an effect the other way counts as inactive or inconclusive)
Summary of the method: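 Agonist activity is monitored as intracellular calcium rise in engineered HEK293 cells carrying human KISS1R. Cells are dye-loaded for 1 h at 37 C before compound addition, and fluorescence is recorded for 3 min.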

[5] = G protein-coupled receptor (GPCR) small molecule agonists, calcium flux assay: HEK293 wild type cell line counter screen (AID 1920065)
Summary of the method: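 Seed cells, incubate 18 h (37 C, 5% CO2); add calcium dye, 1 h at 37 C; pin-transfer compounds, ATP control or DMSO; read fluorescence 480/540 nm each second for 3 min.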

[6] = p53 small molecule agonists, cell-based qHTS assay with human liver microsomes (AID 1963577)
Summary of the method: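 Fluorescence of the beta-lactamase reporter in p53RE-bla cells, detected with LiveBLAzer substrate (2 h, room temperature, dark), served as the read-out after 16 h compound exposure at 37 C with human liver microsomes and NADPH, each 0.5 mg/mL final.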

[7] = p53 small molecule agonists, cell-based qHTS assay with rat liver microsomes (AID 1963578)
Summary of the method: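 Cells carrying a p53 response element–beta-lactamase reporter were plated and rested 5 h, then dosed with compound in DMSO plus rat liver microsomes and NADPH, each at 0.5 mg/mL final. After 16 h at 37 C, LiveBLAzer substrate was added for 2 h.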

[8] = p53 small molecule agonists, cell-based qHTS assay with human liver microsomes: qHTS cell viability counter screen (AID 1963579); also: nearly all actives have a fitted effect of over 45% in size
Summary of the method: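 Cytotoxicity counter screen: p53RE-bla, 4,000 cells/well; 5 h settle, 37 C/5% CO2; cpd + HLM 0.5 mg/mL + NADPH 0.5 mg/mL (final); 16 h, 37 C; CellTiter-Glo, 30 min RT, luminescence.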

[9] = p53 small molecule agonists, cell-based qHTS assay: qHTS cell viability counter screen (AID 1963581); also: nearly all actives have a fitted effect of over 45% in size
Summary of the method: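 Viability was counter-screened in parallel with the p53 agonist reporter by measuring intracellular ATP luminescence in the same HCT-116 p53RE-bla wells after 16 h compound treatment at 37 C.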

[10] = biological target: 5-hydroxytryptamine receptor 2A (Homo sapiens) (UniProt P28223); experiment: 5-hydroxytryptamine receptor 2A (HTR2A) small molecule antagonists, cell-based qHTS assay (AID 1963586); also: nearly all actives have a fitted effect of over 45% in size
Summary of the method: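 CHO cells stably expressing human HTR2A were plated for 18 h at 37 C, then loaded with calcium dye for 1 h. Compounds were preincubated 5 min at room temperature before DOI (4 nM solution) was added. Kinetic fluorescence was read for 3 min.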

[11] = biological target: 5-hydroxytryptamine receptor 2A (Homo sapiens) (UniProt P28223); experiment: 5-hydroxytryptamine receptor 2A (HTR2A) small molecule agonists, cell-based qHTS assay (AID 1963587); also: nearly all actives have a fitted effect of over 30% in size
Summary of the method: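 HTR2A-CHO cells, plated 18 h at 37 C/5% CO2, dye-loaded 1 h at 37 C; compounds in DMSO added by pin tool (agonist mode). Intracellular calcium flux read as kinetic fluorescence on FDSS over 2 min at 1 s intervals.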

[12] = biological target: Muscarinic acetylcholine receptor M1 (Homo sapiens) (UniProt P11229); experiment: Cholinergic receptor muscarinic 1 (CHRM1) small molecule antagonists, cell-based qHTS assay (AID 1963588); also: nearly all actives have a fitted effect of over 40% in size
Summary of the method: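 Compounds were tested at 15 concentrations in three independent runs. Dye-loaded CHRM1-CHO cells were exposed 5 min at room temperature before stimulation by acetylcholine added at 50nM. Intracellular calcium was read kinetically on FDSS for 3 min.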

[13] = biological target: Muscarinic acetylcholine receptor M1 (Homo sapiens) (UniProt P11229); experiment: Cholinergic receptor muscarinic 1 (CHRM1) small molecule agonists, cell-based qHTS assay (AID 1963589); also: nearly all actives have a fitted effect of over 35% in size
Summary of the method: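 Cells were plated and incubated 18 h at 37 C/5% CO2, loaded with calcium dye for 1 h at 37 C, then treated with compounds in DMSO. Fluorescence was recorded kinetically at 1 sec intervals.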

[14] = cAMP Responsive Elements (CRE) small molecule agonists, cell-based qHTS assay (AID 1963590)
Summary of the method: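 Cells carrying a CRE-driven beta-lactamase reporter (HEK 293T) are seeded, incubated overnight (18 h), and treated with test compounds for 3 h at 37 C; reporter activity is then detected with a FRET substrate after 2 h at room temperature.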

[15] = cAMP Responsive Elements (CRE) small molecule antagonists, cell-based qHTS assay (AID 1963591; active = well fitted inhibition curve with a large enough effect in the signal ratio in the repeat runs, not every such curve was filed as active; the % refers to the signal ratio)
Summary of the method: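 Cells (CRE-bla HEK 293T, DMEM with 10% dialyzed FBS and 25 mM HEPES) are seeded and incubated 18 h. Compounds are added with NKH477 agonist at 0.25 uM final for 3 h, then FRET substrate for 2 h.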

[16] = biological target: Beta-2 adrenergic receptor (Homo sapiens) (UniProt P07550); experiment: Adrenergic beta2 receptor (ADRB2) small molecule antagonists, cell-based qHTS assay (AID 1963592); also: series mostly up to about 92 µM; nearly all actives have a fitted effect of over 50% in size
Summary of the method: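 Assay format: CHO-ADRB2 cells, 18-20hr seeding at 37C/5% CO2, then compound plus 1nM isoproterenol agonist mix for 0.5hr RT. Homogeneous time-resolved fluorescence cAMP detection after 1hr, expressed as 665/615 nm ratio.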

[17] = biological target: Beta-2 adrenergic receptor (Homo sapiens) (UniProt P07550); experiment: Adrenergic beta2 receptor (ADRB2) small molecule agonists, cell-based qHTS assay (AID 1963593);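 also: CHO cells stably overexpressing human ADRB2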
Summary of the method: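 CHO cells stably over-expressing ADRB2 were plated overnight at 37C, then dosed with compounds plus a stimulation mix containing 100uM IBMX and 25uM Ro-20-1724 for 0.5hr at room temperature. cAMP was measured by HTRF competition, 1hr.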

[18] = biological target: D(2) dopamine receptor (Homo sapiens) (UniProt P14416); experiment: Dopamine D2 receptor (DRD2) small molecule antagonists, cell-based qHTS assay (AID 1963595; active = well fitted inhibition curve with a large enough effect in the signal ratio in the repeat runs, with a control signal flat; the % refers to the signal ratio)
Summary of the method: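 DRD2-HEK293; 0.1 mM Ro20-1724; cpd 10 min RT; NKH477 200 nM + quinpirole 12 nM, 30 min RT; HTRF cAMP (cAMP-d2/anti-cAMP cryptate), 665/620 nm ratio after 1 h.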

[19] = p53 small molecule agonists, cell-based qHTS assay (AID 1963582; active = well fitted activation curve with a large enough effect in the signal ratio in the repeat runs, not every such curve was filed as active; the % refers to the signal ratio)
Summary of the method: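 Cells carrying a p53-responsive bla reporter are treated with test compounds for 16 h at 37 C; beta-lactamase activity is then detected with LiveBLAzer B/G FRET substrate after 2 h at room temperature.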

[20] = biological target: D(2) dopamine receptor (Homo sapiens) (UniProt P14416); experiment: Dopamine D2 receptor (DRD2) small molecule agonists, cell-based qHTS assay (AID 1963594); also: nearly all actives have a fitted effect of over 35% in size
Summary of the method: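 HEK293 cells stably expressing DRD2 were cultured 24 h at 37 C, then given Ro20-1724 (0.1 mM final) and compounds for 10 min at room temperature. NKH477 (200nM) was then added for 30 min. cAMP was read by HTRF.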
% is scaled to controls: 0 for no effect and ±100 for the full control effect.

KiSS-1 receptor (Homo sapiens), sequence (Q969F8 whole entry, looked up): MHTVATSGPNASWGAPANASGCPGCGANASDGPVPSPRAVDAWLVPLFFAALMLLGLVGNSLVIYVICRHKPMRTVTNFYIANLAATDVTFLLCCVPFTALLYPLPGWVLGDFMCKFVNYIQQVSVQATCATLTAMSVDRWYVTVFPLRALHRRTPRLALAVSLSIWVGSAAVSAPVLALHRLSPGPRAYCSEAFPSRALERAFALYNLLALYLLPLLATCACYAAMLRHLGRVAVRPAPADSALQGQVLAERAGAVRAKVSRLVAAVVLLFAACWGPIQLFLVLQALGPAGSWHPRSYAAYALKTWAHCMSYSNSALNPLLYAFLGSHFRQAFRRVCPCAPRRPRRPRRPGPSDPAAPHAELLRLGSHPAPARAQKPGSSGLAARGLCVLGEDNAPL
Gonadotropin-releasing hormone receptor (Homo sapiens), sequence (P30968 whole entry, looked up): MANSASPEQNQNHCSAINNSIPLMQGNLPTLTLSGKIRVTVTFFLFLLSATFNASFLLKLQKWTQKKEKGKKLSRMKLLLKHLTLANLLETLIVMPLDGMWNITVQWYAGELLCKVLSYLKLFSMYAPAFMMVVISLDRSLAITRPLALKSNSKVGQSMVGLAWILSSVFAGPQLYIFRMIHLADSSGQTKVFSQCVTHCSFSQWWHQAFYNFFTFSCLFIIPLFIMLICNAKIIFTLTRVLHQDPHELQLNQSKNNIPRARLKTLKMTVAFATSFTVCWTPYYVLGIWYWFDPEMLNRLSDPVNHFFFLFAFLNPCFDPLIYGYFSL
Beta-2 adrenergic receptor (Homo sapiens), sequence (P07550 whole entry, looked up): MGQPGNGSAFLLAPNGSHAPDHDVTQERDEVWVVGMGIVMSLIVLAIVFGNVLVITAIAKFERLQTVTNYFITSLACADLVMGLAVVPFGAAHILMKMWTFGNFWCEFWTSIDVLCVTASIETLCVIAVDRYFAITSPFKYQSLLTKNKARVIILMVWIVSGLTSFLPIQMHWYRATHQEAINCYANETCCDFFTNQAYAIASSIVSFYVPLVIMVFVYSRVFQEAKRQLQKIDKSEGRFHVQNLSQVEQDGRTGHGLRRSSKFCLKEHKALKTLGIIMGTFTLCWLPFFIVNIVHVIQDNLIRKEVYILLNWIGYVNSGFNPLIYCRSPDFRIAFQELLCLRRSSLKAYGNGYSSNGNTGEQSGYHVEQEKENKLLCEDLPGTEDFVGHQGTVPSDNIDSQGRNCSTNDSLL
5-hydroxytryptamine receptor 2A (Homo sapiens), sequence (P28223 whole entry, looked up): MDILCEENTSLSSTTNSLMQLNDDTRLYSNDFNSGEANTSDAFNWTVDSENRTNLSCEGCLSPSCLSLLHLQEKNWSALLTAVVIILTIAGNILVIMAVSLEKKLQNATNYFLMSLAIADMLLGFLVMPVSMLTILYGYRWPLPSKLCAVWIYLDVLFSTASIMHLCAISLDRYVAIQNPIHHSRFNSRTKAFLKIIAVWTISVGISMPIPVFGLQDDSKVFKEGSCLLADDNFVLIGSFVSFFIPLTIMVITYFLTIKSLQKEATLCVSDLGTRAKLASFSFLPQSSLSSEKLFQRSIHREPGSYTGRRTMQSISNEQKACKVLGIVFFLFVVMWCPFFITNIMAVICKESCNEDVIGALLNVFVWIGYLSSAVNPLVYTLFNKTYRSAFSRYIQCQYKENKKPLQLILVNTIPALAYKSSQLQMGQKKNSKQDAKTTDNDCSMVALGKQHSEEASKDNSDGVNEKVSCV
Muscarinic acetylcholine receptor M1 (Homo sapiens), sequence (P11229 whole entry, looked up): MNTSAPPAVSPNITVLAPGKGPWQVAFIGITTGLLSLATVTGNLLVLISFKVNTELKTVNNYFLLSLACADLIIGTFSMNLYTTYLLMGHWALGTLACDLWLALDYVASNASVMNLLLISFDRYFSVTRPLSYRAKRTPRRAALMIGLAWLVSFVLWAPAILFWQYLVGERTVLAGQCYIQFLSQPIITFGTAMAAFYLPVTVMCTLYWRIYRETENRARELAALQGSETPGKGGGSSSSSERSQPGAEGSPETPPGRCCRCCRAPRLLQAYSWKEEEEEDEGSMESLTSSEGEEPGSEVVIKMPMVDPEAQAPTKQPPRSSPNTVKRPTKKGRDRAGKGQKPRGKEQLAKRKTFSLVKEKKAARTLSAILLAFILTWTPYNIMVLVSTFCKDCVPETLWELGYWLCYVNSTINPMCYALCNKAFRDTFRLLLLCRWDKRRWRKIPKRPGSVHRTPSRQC
D(2) dopamine receptor (Homo sapiens), sequence (P14416 whole entry, looked up): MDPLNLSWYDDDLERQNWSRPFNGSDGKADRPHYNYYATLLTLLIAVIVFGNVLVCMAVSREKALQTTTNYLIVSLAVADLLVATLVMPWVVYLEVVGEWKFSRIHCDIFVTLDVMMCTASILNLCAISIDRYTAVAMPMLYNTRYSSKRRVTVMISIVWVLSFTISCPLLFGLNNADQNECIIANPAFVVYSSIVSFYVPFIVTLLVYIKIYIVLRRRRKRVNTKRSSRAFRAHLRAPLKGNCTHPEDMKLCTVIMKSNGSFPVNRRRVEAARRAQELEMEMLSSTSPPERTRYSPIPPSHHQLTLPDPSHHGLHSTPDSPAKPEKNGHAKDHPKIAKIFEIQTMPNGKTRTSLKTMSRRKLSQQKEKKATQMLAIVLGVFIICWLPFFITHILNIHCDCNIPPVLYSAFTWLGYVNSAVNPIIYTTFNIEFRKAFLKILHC

CC(C)OCCO
inactive: Potency [1] | Potency [2] | Potency [3] | Potency [4] | Potency [5] | Potency [6] | Potency [7] | Potency [8] | Potency [9] | Potency [10] | Potency [11] | Potency [12] | Potency [13] | Potency [14] | Potency [15] | Potency [16] | Potency [17] | Potency [18]

CCCCCCCCCCCCCCCC
inactive: Potency [1] | Potency [2] | Potency [3] | Potency [4] | Potency [5] | Potency [6] | Potency [7] | Potency [8] | Potency [9] | Potency [19] | Potency [12] | Potency [13] | Potency [14] | Potency [15] | Potency [16] | Potency [17] | Potency [20] | Potency [18]

COC(=O)c1ccc2cc(C(=O)OC)ccc2c1
inactive: activity change, negative = cytotoxicity [1] 1.05% [at 19 µM] | activity, positive = activation [2] 20.6% [at 19 µM] | activity change [3] 0.0273% [at 11.8 µM, stronger effect = higher value] | activation [4] 2.25% [at 15.8 µM] | activation [5] 0.0113% [at 11.8 µM] | activation [6] -11.1% [at 13.5 µM] | activation [7] -1.04% [at 13.6 µM] | activity change, negative = cytotoxicity [8] -6.68% [at 13.5 µM] | activity change, negative = cytotoxicity [9] 11% [at 13.5 µM] | activation [19] -2.37% [at 13.5 µM] | activity, negative = inhibition [10] 2.21% [at 12.7 µM] | activation [11] -0.775% [at 15.9 µM] | activity, negative = inhibition [12] -8% [at 12.6 µM] | activation [14] -2.52% [at 19 µM] | activity change, negative = inhibition [15] -4.98% [at 18.9 µM] | activity change, negative = inhibition [16] -9.16% [at 19 µM] | activation [17] 21.2% [at 19 µM] | activation [20] -0.16% [at 19 µM]

OC[C@H]1O[C@@H](O[C@H]2[C@H](O)[C@@H](O)[C@H](O)O[C@@H]2CO)[C@H](O)[C@@H](O)[C@H]1O
inactive: Potency [1] | Potency [2] | Potency [3] | Potency [4] | Potency [5] | Potency [6] | Potency [7] | Potency [8] | Potency [9] | Potency [19] | Potency [10] | Potency [11] | Potency [14] | Potency [15] | Potency [16] | Potency [17] | Potency [20] | Potency [18]

CCc1ccc(C=O)cc1
inactive: Potency [1] | Potency [2] | Potency [3] | Potency [4] | Potency [5] | Potency [6] | Potency [7] | Potency [9] | Potency [19] | Potency [10] | Potency [11] | Potency [12] | Potency [13] | Potency [14] | Potency [15] | Potency [16] | Potency [17] | Potency [20] | Potency [18]

C[N+]1([O-])CCOCC1
inactive: Potency [1] | Potency [2] | Potency [3] | Potency [4] | Potency [5] | Potency [6] | Potency [7] | Potency [9] | Potency [19] | Potency [10] | Potency [11] | Potency [12] | Potency [13] | Potency [14] | Potency [15] | Potency [16] | Potency [17] | Potency [20]

CC(=O)Nc1ccc(N=Nc2cc(C)ccc2O)cc1
inactive: Potency [1] | Potency [2] | Potency [3] | Potency [4] | Potency [5] | Potency [6] | Potency [7] | Potency [9] | Potency [19] | Potency [10] | Potency [11] | Potency [12] | Potency [13] | Potency [14] | Potency [15] | Potency [16] | Potency [17] | Potency [20] | Potency [18]

From PubChem BioAssay (Tox21)
